# Experimental data from PubChem BioAssay.
# The source made the active and inactive calls. How the calls were made is not given here.
# Target: Pantothenate synthetase (Mycobacterium tuberculosis (strain ATCC 25618 / H37Rv)) (UniProt P9WIL5)
# Assay: Coupled enzyme confirmation of inhibitors against recombinant Mtb PanC (AID 375);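 further: 0% = full reaction with vehicle and 100% = no enzyme background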
# Settings: coupled enzyme assay; at 10 µM, stronger effect = higher value
# Sequence of Pantothenate synthetase (Mycobacterium tuberculosis (strain ATCC 25618 / H37Rv)) (P9WIL5 whole entry, looked up): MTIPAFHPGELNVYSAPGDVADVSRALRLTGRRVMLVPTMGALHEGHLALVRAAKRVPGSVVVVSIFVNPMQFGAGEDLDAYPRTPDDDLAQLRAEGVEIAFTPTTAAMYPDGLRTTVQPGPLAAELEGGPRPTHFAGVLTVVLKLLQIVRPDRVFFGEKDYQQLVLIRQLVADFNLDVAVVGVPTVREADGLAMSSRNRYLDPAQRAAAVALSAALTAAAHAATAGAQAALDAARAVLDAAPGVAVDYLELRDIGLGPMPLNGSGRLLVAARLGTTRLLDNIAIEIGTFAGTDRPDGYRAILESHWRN
row,SMILES,inhibition
1,COc1cccc(C2=Nn3c(nnc3-c3ccccc3O)SC2)c1,1% (inactive)
2,Cn1c2c(c(=O)n(C)c1=O)C(CC(=O)Nc1ccccc1)C(=O)N2 (stereo not given),7% (inactive)
3,CCN(Cc1nc2ccccc2c(=O)[nH]1)Cc1cc(=O)oc2cc(C)c(C)cc12,0% (inactive)
4,Cc1cccc2cc(CN(Cc3nnnn3Cc3ccco3)C3CCCC3)c3nnnn3c12,3% (inactive)
5,CNC(=O)CSc1nnc(-c2cc(C)cc(C)c2)o1,7% (inactive)
6,Cc1ccc(S(=O)(=O)NCCNC(=O)C2CCCNC2=O)cc1 (stereo not given),6% (inactive)
7,CC(OC(=O)c1cccc(NS(C)(=O)=O)c1)C(=O)Nc1ccc(N2CCOCC2)cc1 (stereo not given),0% (inactive)
8,CC1Cn2c(nnc2-c2ccc(F)cc2)S1 (stereo not given),6% (inactive)
9,CN(C)CCCNC(=O)c1ccc(CN(c2ccccc2)S(C)(=O)=O)cc1,0% (inactive)
10,O=c1[nH]c2ccccc2n1CCCN1CCN(C(c2ccccc2)c2ccccc2)CC1,1% (inactive)
11,CCn1cc(C(=O)N2CCCC2)c(=O)c2cc(S(=O)(=O)N3CCOCC3)ccc21,0% (inactive)
12,CCOc1ccc(NS(=O)(=O)c2cc(Cl)ccc2OC)cc1,4% (inactive)
13,COc1ccccc1N1CCN(Cc2nc(N)nc(Nc3ccc(C)c(Cl)c3)n2)CC1,3% (inactive)
14,Cc1ccc(NC(=O)CSc2nnc(CCCCCNC(=O)OC(C)(C)C)o2)c(C)c1,6% (inactive)
15,O=C(NCc1cccs1)C1CC(c2ccccc2O)=NO1 (stereo not given),5% (inactive)
16,O=C(CN1CCOCC1)N1CCCc2c1c(=O)oc1ccc(OCc3ccccc3)cc21,4% (inactive)
17,COc1ccc(NC(=O)CSc2nc3c(c(=O)n2-c2ccc(F)cc2)SCC3)c(OC)c1,0% (inactive)
18,CC1CN(C(=O)CSc2ncnc3sccc23)CC(C)O1 (stereo not given),0% (inactive)
19,Cc1nn(Cc2ccccc2)c2c1C(c1ccncc1)C(C#N)=C(N)O2 (stereo not given),0% (inactive)
20,O=C(CCCNS(=O)(=O)c1ccccc1)NCc1ccco1,0% (inactive)

row,SMILES,inhibition
1,CCOC(=O)Cn1c(=N)n(CCOc2cccc(C)c2)c2ccccc21,0% (inactive)
2,C/C(=N\O)C(=O)NCc1ccccn1,4% (inactive)
3,Cn1c(=O)c2c(nc(-n3ccnc3)n2C)n(C)c1=O,0% (inactive)
4,O=C(CN1C(=O)CCSc2ccccc21)Nc1ccc(F)cc1,1% (inactive)
5,COc1ccc(C2C3=C(CCCC3=O)Nc3nc(SCc4ccccc4)nn32)cc1OC (stereo not given),0% (inactive)
6,CCCC(=O)Nc1nnc(Sc2ccc(N(C)C)cc2)s1,0% (inactive)
7,COC(=O)Cc1cc(=O)[nH]c(Nc2nc3ccccc3o2)n1,0% (inactive)
8,COc1ccccc1-c1noc(-c2ccco2)n1,6% (inactive)
9,N#CCCCN1C(=O)C(O)(CC(=O)c2ccc3c(c2)OCCO3)c2ccccc21 (stereo not given),0% (inactive)
10,O=C(O)c1cc2nc(-c3ccc(F)cc3)cc(C(F)(F)F)n2n1,2% (inactive)
11,O=C(COc1ncnc2ccccc12)NCc1ccc2c(c1)OCO2,0% (inactive)
12,CCCSc1nc(N)c(C#N)c(-c2ccc(C)cc2)c1C#N,2% (inactive)
13,CCCc1nnc2n1N=C(c1ccc(-c3cc(Cl)ccc3Cl)o1)CS2,0% (inactive)
14,COc1ccccc1-n1c(=O)[nH]c2c(C(N)=O)nc(-c3cccnc3)nc21,0% (inactive)
15,O=C(NC12CC3CC(CC(C3)C1)C2)c1cncc(O)c1,2% (inactive)
16,O=C(CSc1nnc(Cc2ccccc2)n1-c1cccc(Cl)c1)N1CCOCC1,0% (inactive)
17,COCCNC(=O)C(c1ccncc1)N(C(=O)Cn1nnc2ccccc21)c1ccc(OC)cc1 (stereo not given),0% (inactive)
18,Cc1ccc(S(=O)(=O)N2CCOCC(=O)NCCOCCNC(=O)COCC2)cc1,0% (inactive)
19,C=CCn1c(-c2ccc(OC)cc2)nc2ccccc21,0% (inactive)
20,Cc1cccc2cc(C(c3nnnn3C(C)(C)C)N3CCN(C(=O)c4ccco4)CC3)c(=O)[nH]c12 (stereo not given),6% (inactive)
